Laboratory results from PubChem BioAssay.

System: XIP peptide (Xip251-270)
Assay: small-molecule binders of XIP peptide, primary screen, biochemical, small-molecule microarray, fluorescence 635/667 nm, 0.5 µg/mL protein (AID 1183)
Conditions: small-molecule microarray binding, fluorescence 635 nm; higher = more signal

`CC[C@@H](c1ccccc1)n1c(=O)n2n(c1=O)[C@H]1[C@H](O)[C@@H]3O[C@@H]3C(=O)[C@H]1CC2` was tested. Which composite z-score did it give?
The composite z-score was 0.0999.

`CCOC(=O)[C@H](Cc1ccccc1)NC(=O)CCC1CC(OC(=O)NCc2cccc3ccccc23)CC2(CCCC(COC(=O)NCc3cccc(C(F)(F)F)c3)O2)O1` (stereo partly drawn) was tested. Which composite z-score did it give?
Its composite z-score is 0.335.

How did the composite z-score turn out when `C[C@H]1Cc2c(COc3ccccc3)nc3c(c2CO1)CN(CCOc1ccccc1)CC3` was run?
Its composite z-score is 0.692.

Which composite z-score does the source give for `CCOC(=O)NN=C1C[C@@H](O)[C@@H](O)[C@@H]2[C@@H]3C(=O)N(c4cccc(Oc5ccccc5)c4)C(=O)[C@@H]3CC[C@@H]12` here?
The composite z-score was 0.651.

How did the composite z-score turn out when `COc1cc(O)c(C(=O)C=Cc2ccc3c(c2)OCO3)c(OC)c1` was run?
Its composite z-score is -0.218.

Which composite z-score does the source give for `C=CC[C@@H]1C=C[C@H](ON=C2[C@H]3CCn4c(=O)n(-c5ccccc5)c(=O)n4[C@H]3[C@H](O)[C@@H]3O[C@H]23)[C@@H](CO)O1` here?
The composite z-score was 0.287.

For `C[C@@H](c1ccccc1)N1C(=O)[C@H]2[C@H]3[C@H](O)[C@H](O)CC(=NO[C@@H]4O[C@H](CO)[C@@H](O)[C@H](O)[C@H]4O)[C@@H]3CC[C@H]2C1=O`, which composite z-score is on record?
Its composite z-score is 0.438.

How did the composite z-score turn out when `CC(CCN1CCCc2nc(C)c(C)cc21)=NO[C@@H](C)c1cc(-c2c(C)cc(C)cc2C)no1` was run?
The composite z-score was 0.567.

How did the composite z-score turn out when `CC(=O)OC[C@H]1O[C@H](CCON=C2[C@H]3CCn4c(=O)n(-c5ccccc5)c(=O)n4[C@H]3[C@H](O)[C@@H]3O[C@H]23)C=C[C@@H]1OC(C)=O` was run?
The composite z-score was -0.325.

Which composite z-score does the source give for `CCN1C(=O)[C@H]2[C@H]3[C@H](O)[C@H](O)CC(=NO[C@@H](C)c4cn([C@H](CO)Cc5ccccc5)nn4)[C@@H]3CC[C@H]2C1=O` here?
The composite z-score was 0.814.

With `CO[C@H]1COC(=O)[C@@H](C)COC(=O)[C@@H](OCc2ccccc2)C=C[C@@H]1C` as the molecule, how does the composite z-score read?
The composite z-score was 0.204.

With `COc1ccc(C#C[C@@H]2C=C[C@H](OC(C)=O)[C@@H](COC(C)=O)O2)cc1` as the molecule, how does the composite z-score read?
The composite z-score was 0.443.

Which composite z-score does the source give for `CC(C)=CCCC(C)=CCON=C1C[C@@H](O)[C@@H](O)[C@@H]2[C@@H]3C(=O)N(Cc4ccccc4)C(=O)[C@@H]3CC[C@@H]12` here?
The composite z-score was 0.703.

How did the composite z-score turn out when `O=C1[C@H]2[C@H]3[C@H](O)[C@H](O)CC(=NOCc4ccccc4)[C@@H]3CC[C@H]2C(=O)N1Cc1ccc2c(c1)OCO2` was run?
Its composite z-score is 0.2.

How did the composite z-score turn out when `CO[C@@H]1C=CCC(=O)N2CCC[C@H]2C(=O)OC[C@@H](C)C(=O)OC[C@H]1C` was run?
The composite z-score was 0.826.

Which composite z-score does the source give for `CC(C)=CCCC(C)=CCON=C1C[C@@H](O)[C@@H](O)[C@@H]2[C@@H]3C(=O)N(C(C)(C)C)C(=O)[C@@H]3CC[C@H]12` here?
The composite z-score was 0.427.

With `COC(=O)[C@H](C)NC(=O)CCC1CC(OC(=O)NCCc2ccc(F)cc2)CC2(CCCC(COC(=O)NCc3cccc(C(F)(F)F)c3)O2)O1` (stereo partly drawn) as the molecule, how does the composite z-score read?
Its composite z-score is 0.517.

For `CCC1=NOC(CCC2CC(OC(=O)NCc3cccc4c3OCO4)CC3(CCCC(COC(=O)NCCc4ccccc4OC)O3)O2)C1` (stereo not drawn), which composite z-score is on record?
The composite z-score was 0.357.

Which composite z-score does the source give for `CC(C)=CCCC(C)=CCON=C1C[C@@H](O)[C@@H](O)[C@@H]2[C@@H]3C(=O)N(C4CCCCC4)C(=O)[C@@H]3CC[C@@H]12` here?
The composite z-score was 0.426.

For `COc1ccc(COC(=O)NN=C2C[C@@H](O)[C@@H](O)[C@@H]3[C@@H]4C(=O)N(C5CCCCC5)C(=O)[C@@H]4CC[C@H]23)cc1`, which composite z-score is on record?
The composite z-score was -1.02.

How did the composite z-score turn out when `CC(CCN1CCCCc2nc(C)c(C)cc21)=NOC[C@@H](O)COCc1ccco1` was run?
The composite z-score was 0.863.

`CCN1C(=O)[C@H]2[C@H]3[C@H](O)[C@H](O)CC(=NOC[C@H]4O[C@H](c5ccccc5)C=C[C@@H]4Oc4ccc(OC)cc4)[C@@H]3CC[C@H]2C1=O` was tested. Which composite z-score did it give?
Its composite z-score is 0.704.

With `O=C(NN=C1C[C@@H](O)[C@@H](O)[C@@H]2[C@@H]3C(=O)N(C4CCCCC4)C(=O)[C@@H]3CC[C@H]12)OCc1ccccc1` as the molecule, how does the composite z-score read?
Its composite z-score is 0.109.

How did the composite z-score turn out when `CCOC(=O)NN=C1C[C@@H](O)[C@@H](O)[C@@H]2[C@@H]3C(=O)N(Cc4ccccc4)C(=O)[C@@H]3CC[C@H]12` was run?
The composite z-score was 0.0213.

With `CC(C)(C)N1C(=O)[C@H]2[C@H]3[C@H](O)[C@H](O)CC(=O)[C@H]3CC[C@H]2C1=O` as the molecule, how does the composite z-score read?
Its composite z-score is 0.556.

`C[C@@H]1CC[C@H]2C(=O)O[C@@H](Cc3ccccc3)CN2[C@H]1c1ccc(Br)cc1` was tested. Which composite z-score did it give?
The composite z-score was 0.174.

How did the composite z-score turn out when `CCOC(=O)NN=C1C[C@@H](O)[C@@H](O)[C@@H]2[C@@H]3C(=O)N(Cc4ccc5c(c4)OCO5)C(=O)[C@@H]3CC[C@H]12` was run?
The composite z-score was -0.437.

Which composite z-score does the source give for `CCN1C(=O)[C@H]2[C@H]3[C@H](O)[C@H](O)CC(=NNC(=O)OCc4ccc(OC)cc4)[C@@H]3CC[C@H]2C1=O` here?
Its composite z-score is -0.225.
